# From the supplement of paper PMC9694430
# Tests used:
# Experiment in all cases: thermal shift delta Tm vs DMSO control; higher = stronger stabilization (binding)
# Conditions in all cases: 12.5 µM; protein concentration 2 µM
# [1] = system: LOC_OS04G57630-cb004
# Summary of the method: (§1)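 Rice kinase domain constructs were expressed in E. coli, purified, and tested by differential scanning fluorimetry with compound added in DMSO. Each well of a 96-well plate held 19.5 μl of 2 μM kinase in 100 mM potassium phosphate pH 7.5, 150 mM NaCl, 10% glycerol and 5 × SYPRO Orange, and fluorescence was read from 25°C to 95°C at 0.05°C/s. The melting temperature shift is the mean of triplicates, taken against protein with DMSO alone after Boltzmann fitting.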
# [2] = system: LOC_OS05G07850-cb002
# Summary of the method: as §1
# [3] = system: LOC_OS05G16824-cb004
# Summary of the method: as §1
# [4] = system: LOC_OS05G28520-cb001
# Summary of the method: as §1
# [5] = system: LOC_OS05G30820-cb001
# Summary of the method: as §1
# [6] = system: LOC_OS05G43570-cb004
# Summary of the method: as §1
# [7] = system: LOC_OS06G16330-cb003
# Sequence of LOC_OS06G16330-cb003 (as listed by the source): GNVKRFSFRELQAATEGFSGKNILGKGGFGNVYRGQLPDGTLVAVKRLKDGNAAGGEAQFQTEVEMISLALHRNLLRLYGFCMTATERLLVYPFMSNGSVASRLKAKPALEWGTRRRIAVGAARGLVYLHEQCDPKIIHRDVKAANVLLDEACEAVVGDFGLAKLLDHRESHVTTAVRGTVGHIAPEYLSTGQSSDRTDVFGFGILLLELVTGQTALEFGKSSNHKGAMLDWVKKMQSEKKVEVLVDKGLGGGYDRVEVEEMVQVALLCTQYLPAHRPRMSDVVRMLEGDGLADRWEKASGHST
# Summary of the method: as §1
# [8] = system: T1, LOC_OS06G22820-cb001
# T1 sequence (whole entry): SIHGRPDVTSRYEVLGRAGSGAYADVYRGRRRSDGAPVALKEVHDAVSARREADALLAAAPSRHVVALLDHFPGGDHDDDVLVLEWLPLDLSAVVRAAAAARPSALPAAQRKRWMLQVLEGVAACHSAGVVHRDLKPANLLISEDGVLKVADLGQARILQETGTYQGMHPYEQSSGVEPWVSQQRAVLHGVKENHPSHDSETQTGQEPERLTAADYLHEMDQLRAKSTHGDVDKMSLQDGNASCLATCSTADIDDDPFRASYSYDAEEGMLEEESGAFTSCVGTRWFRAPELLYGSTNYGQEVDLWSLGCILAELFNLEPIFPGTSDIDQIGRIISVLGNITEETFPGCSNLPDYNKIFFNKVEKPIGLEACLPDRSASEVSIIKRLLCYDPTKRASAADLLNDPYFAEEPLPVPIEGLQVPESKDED
# Summary of the method: as §1
# [9] = system: LOC_OS07G06570-cb004
# Summary of the method: as §1
# [10] = system: LOC_OS07G07230-cb001
# Summary of the method: as §1
SMILES,thermal shift delta Tm [1] [°C],thermal shift delta Tm [2] [°C],thermal shift delta Tm [3] [°C],thermal shift delta Tm [4] [°C],thermal shift delta Tm [5] [°C],thermal shift delta Tm [6] [°C],thermal shift delta Tm [7] [°C],thermal shift delta Tm [8] [°C],thermal shift delta Tm [9] [°C],thermal shift delta Tm [10] [°C]
O=c1[nH]nc(Sc2ncc([N+](=O)[O-])s2)n1-c1ccc2c(c1)OCCO2,-1.46,-1.46,-2.53,0.59,0.64,0.84,-0.58,0.5,3.84,0.07
Cc1nc2ccc(-n3ncc(C(=O)c4cc5ccccc5[nH]4)c3N)cc2[nH]1,-0.26,2.01,0.01,0.51,0.59,0.2,0.87,0.56,-0.34,0.11
CCn1cc(-c2ccnc3[nH]c(-c4cccc(CN(C)C)c4)cc23)c(-c2ccc(NC(=O)N(C)C)cc2)n1,1.27,8.63,0.47,0.42,0.52,0.64,4.22,0.71,1.35,0.42
CN(C)C/C=C/C(=O)Nc1cc2c(Nc3ccc(F)c(Cl)c3)ncnc2cc1O[C@H]1CCOC1 [Afatinib (BIBW2992) Dimaleate],1.02,7.65,-0.29,0.44,0.24,0.46,2.05,0.61,1.27,0.08
CO[C@H]1C[C@@H]2CC[C@@H](C)[C@@](O)(O2)C(=O)C(=O)N2CCCC[C@H]2C(=O)O[C@H]([C@H](C)C[C@@H]2CC[C@@H](OC(=O)C(C)(CO)CO)[C@H](OC)C2)CC(=O)[C@H](C)/C=C(\C)[C@@H](O)[C@@H](OC)C(=O)[C@H](C)C[C@H](C)/C=C/C=C/C=C/1C,-0.25,0.18,-4.25,0.46,0.38,0.24,-0.27,0.76,0.91,0.12
COc1cc2ccc(=O)oc2cc1O [Scopoletin],-0.06,0.76,2.23,-0.1,0.06,-0.08,-0.43,0.22,1.13,0.87
"Cc1cc(C(=O)Nc2nc3cccc(Cl)c3n2[C@@H]2CCCCN(C(=O)/C=C/CN(C)C)C2)ccn1 [Nazartinib (EGF816, NVS-816)]",0.04,3.43,-0.02,0.54,0.6,0.38,0.74,0.4,1.91,0.43
Cc1nc(N)sc1-c1ccnc(Nc2ccc(N3CCOCC3)cc2)n1,2.53,13.4,8.12,0.36,0.56,0.98,6.87,0.66,0.8,0.42
NC1(Cc2ccc(Cl)cc2)CCN(c2ncnc3[nH]ccc23)CC1,0.12,2.2,0.61,0.49,0.66,0.72,0.73,0.61,0.47,-0.27
CCOc1cc2ncc(C#N)c(Nc3ccc(F)c(Cl)c3)c2cc1NC(=O)/C=C/CN(C)C [Pelitinib (EKB-569)],0.32,2.2,-1.87,-0.33,0.56,0.2,2.16,0.39,0.65,0.56
Oc1cc(O)cc(/C=C/c2ccc(O)c(O)c2)c1 [Piceatannol],0.71,2.79,-0.53,1.37,0.74,0.72,1.4,0.94,0.43,0.27
NCC(=O)Nc1ccc(-n2nc(C(F)(F)F)cc2-c2ccc3c(ccc4ccccc43)c2)cc1,-0.2,1.75,1.88,0.25,-0.08,0.27,0.39,0.4,0.5,0.18
N#Cc1ccc2[nH]c(O)c(-c3ccc(CN4CCOCC4)cn3)c2c1,0.29,2.86,1.38,0.81,0.35,0.3,-0.35,0.74,1.19,0.07
N[C@@H]1CCCN(c2c(/C=C3\SC(=O)NC3=O)cccc2-c2ccccc2)C1,0.42,2.29,-1.84,0.64,0.34,-0.01,-0.21,0.41,1.48,0.3
COc1ccc(S(=O)(=O)N(C(C)=O)c2ccccc2/C=C/c2cc[n+]([O-])cc2)cc1,0.43,0.92,-6.15,0.67,0.66,0.45,0.41,0.58,1.06,0.31
C[C@@H]1COCCN1c1cc(=O)n2c(n1)N(Cc1cncc(Cl)c1)[C@H](C(F)(F)F)CC2,0.52,-0.08,-0.52,1.37,0.35,0.36,-0.04,0.75,1.02,-0.12
COc1ccc(CNC(=O)Nc2ncc([N+](=O)[O-])s2)cc1,-0.18,-0.24,0.88,1.04,0.63,0.59,0.38,0.52,0.68,0.25
"CC(C)(O)CNc1ncc(-c2ccnc(Nc3ccncc3)n2)c(CC2CC2)n1 [VPS34 inhibitor 1 (Compound 19, PIK-III analogue)]",0.13,6.5,2.61,0.38,0.25,0.5,3.99,0.4,1.83,0.44
CC(C)(CCCCCC(O)CCCCCC(C)(C)C(=O)O)C(=O)O,0.04,0.87,0.14,0.47,0.38,0.54,-0.14,0.48,0.64,-0.4
O=C(/C=C/c1ccc(O)c(O)c1)c1ccc(O)cc1O [Butein],2.45,8.49,4.48,1.45,0.81,1.93,4.87,2.16,1.46,0.82
CCN(CC)CCCC(C)Nc1nc(C)cc(Nc2ccc3nc(C)cc(N)c3c2)n1 (stereo not given),-0.27,-0.09,-1.91,0.14,0.63,0.55,-0.04,0.19,1.53,0.49
